Consider 16 molecules from PubChem BioAssay.

Structures are written as SMILES. Unmarked numbers belong to inactive results. The rule behind the calls is not given here.

The target in this test is Pantothenate synthetase (Mycobacterium tuberculosis (strain ATCC 25618 / H37Rv)) (UniProt P9WIL5). The test can be described thus: Recombinant Mtb pantothenate synthetase (PanC) inhibitors, coupled enzyme, confirmatory (AID 375).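 Note: 0% = full reaction with vehicle and 100% = no enzyme background.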 The settings on record: coupled enzyme assay; at 10 µM, active compounds read high.
Pantothenate synthetase (Mycobacterium tuberculosis (strain ATCC 25618 / H37Rv)), sequence (P9WIL5 whole entry, looked up): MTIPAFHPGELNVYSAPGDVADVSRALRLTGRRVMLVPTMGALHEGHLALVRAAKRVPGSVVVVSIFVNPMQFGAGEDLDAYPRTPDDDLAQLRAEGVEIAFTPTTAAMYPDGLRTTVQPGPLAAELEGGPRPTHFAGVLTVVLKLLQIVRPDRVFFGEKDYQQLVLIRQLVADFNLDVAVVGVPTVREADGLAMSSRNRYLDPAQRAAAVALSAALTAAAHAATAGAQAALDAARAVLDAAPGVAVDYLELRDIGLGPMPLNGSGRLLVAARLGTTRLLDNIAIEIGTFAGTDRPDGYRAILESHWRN
As to `COc1ccc(-n2ncc3c(N4CCC(C)CC4)ncnc32)cc1`, the inhibition (usually the percentage by which the read-out fell short of the control) is 1%.
For `Clc1c(CSc2nc3ccccc3o2)nc2sccn12` the value was 1%; for `COc1ccc(N2CCN(Cc3nc4c(c(=O)n(C)c(=O)n4C)n3Cc3ccccc3C)CC2)cc1`, 7%; for `O=S(=O)(Nc1ccn(-c2ccccc2)n1)c1ccc(Br)cc1`, 0%.
As for `CCOC(=O)c1[nH]c(C)c(C(=O)Nc2ccc(Cl)cc2)c1C`, the inhibition was 0%.
For `Clc1ccc(OCCCn2cncn2)cc1Cl` the value was 0%; for `O=C(NCCCN1CCOCC1)C1CC(=O)N(CCc2ccccc2)C1` (stereo unspecified), 4%.
For `CCC1CCCCN1CCNS(=O)(=O)c1ccc2c(c1)oc(=O)n2C` (stereo unspecified) the value was 1%.
To `CC[C@H](C)C(=O)O[C@H]1C[C@@H](C)C=C2C=C[C@H](C)[C@H](CC[C@@H]3C[C@@H](O)CC(=O)O3)[C@H]21` belongs 5%; to `COc1ccc([C@@H]2Sc3ccccc3N(CCN(C)C)C(=O)[C@@H]2OC(C)=O)cc1`, 2%.
Turning to `COc1ccc(C(C)NC(=O)c2ccoc2C)cc1OC` (stereo unspecified), the inhibition was 5%.
For `CCCn1c(=O)c2ccccc2n2c(SCCOc3ccccc3F)nnc12` the value was 0%; for `COc1cc(C2C(C#N)=C(N)Oc3cc(N)ccc32)cc(OC)c1OC` (stereo unspecified), 2%.
`Cc1ccc(-c2nnc(-c3ccc(Br)cc3)o2)o1`: the inhibition is 0%.
To `c1ccc2c(c1)ccc1nnc(-c3ccc4c(c3)OCO4)n12` belongs 2%.
To `Cn1c(=O)[nH]c(=O)c2c1nc(N1CCNCC1)n2CCOc1ccccc1` belongs 0%.
